Laboratory results taken from PubChem BioAssay AID1117362 (Southern Research Institute, 2015).
The whole screen tested about 3,600 compounds, of which about 100 (2.8%) were called active.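 The calls were made as follows: active = inhibition above 30% at one or more concentrations, seen consistently on every test date; inconclusive = results that disagree between repeat test dates; inactive = the rest.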 A selection follows.

experiment: GST-antibody interaction or FRET quenching – biochemical, TR-FRET, artefact control for Vif-APOBEC3G degradation inhibitor project, dose response (AID 1117362); details: TR-FRET counter screen, biotin-GST/anti-GST signal; series mostly up to 100 µM;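 also: biotinylated GST protein used in place of GST-Vif 1-94 and biotin-A3G peptide; detects fluorescence quenchers or blockers of GST binding to anti-GST antibody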

| Compound | IC50 |
| --- | --- |
| Cc1nn(-c2ccccc2)c2sc(C(=O)N3CCc4ccccc4C3)cc12 | inactive |
| COC(=O)C1=C(C)NC(=O)/C1=C\c1cccs1 | inactive |
| COc1ccc(CCNC(=O)CN2CCCc3ccccc32)cc1OC | inactive |
| COc1ccc(S(=O)(=O)Cc2ccc(C(=O)N3CCN(c4ccccc4)CC3)o2)cc1 | inactive |
| COC(=O)CSc1nnc(CNC(=O)Cc2ccccc2)n1C | inactive |
| CCN(C(=O)c1coc(=O)c(Br)c1)c1ccc2c(c1)OCO2 | inactive |
| Cc1ccc2cc(C(c3nnnn3Cc3ccccc3)N3CCc4ccccc43)c(=O)[nH]c2c1 (stereo not drawn) | inactive |
| COc1ccc(NC(=O)/C(C#N)=C\c2ccc(Br)o2)cc1 | inactive |
| O=C(c1ccco1)N1CCN(C(c2ccccn2)c2nnnn2C2CCCC2)CC1 (stereo not drawn) | inactive |
| CC(C)OC(=O)c1cccc(C(=O)O)n1 | inactive |
| Cc1ccc(C2SCC(=O)N2Cc2cn3ccsc3n2)o1 (stereo not drawn) | inactive |
| Cc1ccc(-n2c(C)cc(C(=O)OCC(=O)N(CC(C)C)C3CCS(=O)(=O)C3)c2C)cc1 (stereo not drawn) | inactive |
| CC1(c2ccc3noc(-c4ccccc4)c3c2)OCCO1 | inactive |
| Cc1onc(-c2c(F)cccc2Cl)c1C(=O)Nc1nnc(C2CC2)s1 | inactive |
| CC(C)c1ccc(/C=C/C(=O)N2CCc3ccccc3C2)cc1 | inactive |
| O=C(NC1CCCC1)C(c1ccco1)N(Cc1ccccc1)C(=O)c1csnn1 (stereo not drawn) | inactive |
| O=C(O)/C=C/C(=O)Nc1cccnc1 | inactive |
| Cc1cc(C(=O)COC(=O)c2cc(O)c3ccccc3c2O)c(C)n1CC1CCCO1 (stereo not drawn) | inactive |
| Cc1nc2cc(N=NC3=C(O)CCCC3=O)ccc2s1 | inactive |
| COC(=O)c1ccc(C)c(NC(=O)CCSc2ccccc2)c1 | inactive |
| CCCN1C(=O)S/C(=C\c2ccc(N3CCOCC3)cc2C)C1=O | inactive |
| CCn1c(SCC(=O)Nc2cc(C)on2)nnc1-c1cccnc1 | inactive |
| O=C1NC(c2ccc(Br)cc2)=N/C1=C/c1ccco1 | inactive |

| Compound | IC50 |
| --- | --- |
| CC(=O)Nc1ccc(S(=O)(=O)NCCSCc2ccco2)cc1 | inactive |
| O=C1NC(=S)N/C1=C/c1ccc(-c2c(Br)cc([N+](=O)[O-])cc2Br)o1 | inactive |
| Cc1ccccc1NC(=O)c1c(C)[nH]c(=S)c(C#N)c1-c1ccco1 | inactive |
| COc1ccccc1NC(=O)CSc1nnc(Cc2cc(=O)[nH]c(=O)[nH]2)n1-c1ccccc1 | inactive |
| CCOC(=O)C1=C(C)N=C2SC(C(=O)OC)=CC(=O)N2C1c1cc(OC)c(OC)c(OC)c1 (stereo not drawn) | inactive |
| COc1ccc(C2=CC(c3ccc(Cl)cc3)n3cnnc3N2)cc1OC (stereo not drawn) | inactive |
| CCOc1ccc(-n2c(Cc3cc(=O)[nH]c(=O)[nH]3)nnc2SCC(N)=O)cc1 | inactive |
| O=C(NCc1ccccn1)c1coc(=O)c(Br)c1 | inactive |
| O=C1C2C3CCCC3=C3CCCC3C2C(=O)N1c1ccccc1 (stereo not drawn) | inactive |
| CCOC(=O)C1=C(c2ccccc2)N=c2s/c(=C\c3ccco3)c(=O)n2C1c1cccs1 (stereo not drawn) | inactive |
| CCOc1ccc2[nH]c(=O)c(CN(Cc3ccco3)C(=O)c3ccc(Br)cc3)cc2c1 | inactive |
| Cn1nc(-c2ccc(Cl)cc2)c2cc(C(=O)N3CCN(c4ccccc4)CC3)sc21 | inactive |
| CCOC(=O)c1cc2cc(F)ccc2nc1C | inactive |
| COc1ccc(OC)c(C2C(C(=O)Nc3ccc(F)cc3)=C(C)Nc3nc(CCCO)nn32)c1 (stereo not drawn) | inactive |
| CCOc1cc(N2CCOCC2)c(OCC)cc1NS(=O)(=O)c1ccc(Cl)s1 | inactive |
| O=C(c1cc2n(n1)C(C(F)(F)F)CC(c1ccco1)N2)N1CCc2ccccc2C1 (stereo not drawn) | inactive |
| Cc1ccc(C(=O)Nc2ccc(O)c(C(=O)O)c2)o1 | inactive |
| c1cncc(-c2csc(NCc3ccco3)n2)c1 | inactive |
| CC(C)(C)OC(=O)N(Cc1ccccc1)Cc1cccc(OCc2cccc(NC(=O)c3ccccc3)c2)c1 | inactive |
| CCC(=O)N1N=C(c2ccc(NS(C)(=O)=O)cc2)CC1c1ccc(C)cc1 (stereo not drawn) | inactive |
| CC1=C(C(=O)Nc2ccccc2F)C(c2ccsc2)C2=C(CC(c3ccccc3)CC2=O)N1 (stereo not drawn) | inactive |
| COc1ccccc1/C=C(/CC(=O)NCc1ccccc1)c1nc2ccccc2s1 | inactive |
| O=S(=O)(Nc1nccs1)c1ccc(Nc2nnc(-c3ccccc3)c3ccccc23)cc1 | inactive |

| Compound | IC50 |
| --- | --- |
| Cc1noc(/C=C/c2ccco2)c1S(=O)(=O)N1CCC(C(=O)N2c3ccccc3CC2C)CC1 (stereo not drawn) | inactive |
| CCOC(=O)C1CCN(C(c2cccs2)c2sc3nc(C)nn3c2O)CC1 (stereo not drawn) | inactive |
| CCCCn1c(=NC(=O)c2cccnc2)c(C#N)cc2c(=O)n3cccc(C)c3nc21 | inactive |
| COc1ccccc1C1C=C(c2ccc(C)cc2)Nc2nnnn21 (stereo not drawn) | inactive |
| CCc1ccc2nc(N3CCN(C)CC3)c(C#N)cc2c1 | inactive |
| CCOC(=O)c1c(C)oc2c1c(C=NCc1ccccn1)c(O)c1ccccc12 | inactive |
| CC(=C/c1ccco1)/C=N/NC(=O)Cc1cccn1C | inactive |
| c1ccc2c(c1)CCCN2Cc1nnc2n1CCCCC2 | inactive |
| O=C(Cc1ccccc1)NC(Nc1ccccc1)C(Cl)(Cl)Cl (stereo not drawn) | inactive |
| COc1ccc(-c2ccc(C#N)c(SCC(=O)Nc3sc4c(c3C#N)CCC4)n2)cc1OC | inactive |
| C/C(=N\Nc1ccc(Cl)c(C(=O)O)c1)c1ccc[nH]1 | inactive |
| CC(=O)OC1COC(n2ccc3ccccc32)C(OC(C)=O)C1OC(C)=O (stereo not drawn) | inactive |
| COCc1cc(C)nc(NCCO)c1C#N | inactive |
| O=C(COC(=O)c1c2c(nc3ccccc13)/C(=C\c1ccco1)CC2)NC1CCCC1 | inactive |
| COc1ccc2ccccc2c1C1CC(=O)N2CN(Cc3ccco3)CSC2=C1C#N (stereo not drawn) | inactive |
| O/N=C1\CCC\C1=C/c1ccco1 | inactive |
| CNc1c(C(=O)O)ccc2c1C(=O)c1ccccc1C2=O | inactive |
| Cc1cc(C)nc(N/N=C/C2=C(N3CCOCC3)C(=C\c3ccc(Cl)cc3)/CC2)n1 | inactive |
| Cc1ccc(N(CC(=O)NCCSCc2ccco2)S(=O)(=O)c2ccc(F)cc2)cc1 | inactive |
| COc1ccc(Nc2ccc(OC)cc2)cc1 | inactive |
| CCOC(=O)c1cnn2c(N)c(C#N)nnc12 | inactive |
| COc1ccc(-c2nc3oc4cc(OC)ccc4c(=O)c3c(=O)n2Cc2ccco2)cc1 | inactive |
